Screening results (PubChem BioAssay)
FECH inh – human FECH heme synthesis enzyme inhibition; P22830; purified FECH, Ni-mesoporphyrin absorbance 550 nm; calls only at 10 µM (by protocol); actives 3.3% (n = 20,000);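 active means enzyme reaction rate more than 3 SD below the solvent-only control wells on the same plate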;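 further: lower slope than DMSO wells means FECH inhibition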
Target sequence (P22830 whole entry, looked up): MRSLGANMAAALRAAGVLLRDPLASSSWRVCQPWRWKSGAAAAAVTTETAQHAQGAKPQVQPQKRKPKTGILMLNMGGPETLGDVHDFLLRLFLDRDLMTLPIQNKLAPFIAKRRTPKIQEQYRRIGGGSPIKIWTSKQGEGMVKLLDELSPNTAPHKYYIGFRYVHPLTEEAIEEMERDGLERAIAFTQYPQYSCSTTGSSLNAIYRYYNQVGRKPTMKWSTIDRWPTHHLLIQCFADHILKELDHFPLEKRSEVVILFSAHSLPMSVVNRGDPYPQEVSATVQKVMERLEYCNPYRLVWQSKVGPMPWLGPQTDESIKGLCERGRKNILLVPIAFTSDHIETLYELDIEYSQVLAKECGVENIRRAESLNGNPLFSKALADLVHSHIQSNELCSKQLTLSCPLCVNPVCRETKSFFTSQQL
An asterisk follows results filed as active; i = inactive; + = active, no number. The entries come from a sample that favours hits as a whole.

SMILES | FECH inh
O=C(Nc1nc2n(n1)C(c1ccc(F)cc1)C=C(c1ccc(Cl)cc1)N2)c1ccc(F)cc1 (stereo not given) | i
CCc1nnc(CN(CC)C(=O)c2cn(-c3ccccc3)nn2)o1 | i
Cc1cc(N2CCOCC2)nc(N2CCN(S(=O)(=O)c3ccccc3)CC2)n1 | i
CCCCNC(=O)c1ccc(-c2ccn[nH]2)o1 | i
COc1cccc(Nc2nc(N(C)C)nc3c2cnn3-c2ccccc2)c1 | i
CCc1noc(CN(CC)C(=O)C(c2cccc(C)c2)N(C)C)n1 (stereo not given) | i
CCOc1ccccc1C(=O)Nc1ccccc1Sc1c(C)c(C)nc2ncnn12 | i
COc1ccc(C(=O)Nc2ccccc2Sc2cc(C)nc3nc(-c4ccccc4)nn23)cc1 | i
CCN(Cc1ccc(C(=O)Nc2ccnn2C)cc1)Cc1noc(C)n1 | i
CCc1nc(OCC(=O)NCc2ccc(OC)cc2OC)c2c(-c3ccc(F)cc3)noc2n1 | i
COc1ccc(CNc2nc3nc(CNc4cccc(OC)c4)cc(=O)n3[nH]2)cc1 | i
CCOc1ccccc1NCc1cc(=O)n2[nH]c(NCc3ccccc3)nc2n1 | i
O=c1cc(CN2CCCCC2)nc2nc(NCc3ccccc3)[nH]n12 | i
COc1ccc(-c2cc(N3CCN(S(=O)(=O)c4cnn(C(F)F)c4C)CC3)ncn2)cc1 | i
Cc1ccc(NC(=O)CN2CCN(Cc3ccc(F)cc3Cl)S2(=O)=O)cc1C | i
Cc1ccccc1NC(=O)CCNC(=O)COc1c(C)ccc(C)c1C | i
COc1ccc(-c2csc(C)n2)cc1S(=O)(=O)Nc1ccc(S(N)(=O)=O)cc1 | i
Cc1cccc(Cn2c(CNS(=O)(=O)c3ccc(F)c(Cl)c3)nc3cccnc32)c1 | i
CCNC(=O)N1CCC(Cc2cccc(C(=O)O)c2)C1 (stereo not given) | i
Cc1ccc(C)c(OCc2cc(C(=O)NCc3nnc4n3CCC4)no2)c1 | +
CC(C)CNC(=O)c1nc[nH]c1C(=O)NCC(C)C | i
CCC(=O)Nc1ccccc1-c1nnc(SCC(=O)Nc2ccccc2Cl)[nH]c1=O | i
CCN1C(SCC(=O)N(C)c2ccccc2)=NS(=O)(=O)c2ccccc21 | +
CSc1ccccc1NC(=O)CN1c2ccc(C(C)C)cc2-c2ccccc2S1(=O)=O | i
COc1ccccc1NC(=O)C1CCCN1S(=O)(=O)c1cc2c(cc1C)NC(=O)CO2 (stereo not given) | i
SMILES | FECH inh
CCCc1cc(=O)n2[nH]c(CNc3ccc(F)cc3)nc2n1 | +
Cn1c(=O)c(C(=O)Nc2ccccn2)nc2ccccc21 | +
COc1cccc(Nc2nc(NCC(C)O)nc3c2cnn3-c2ccccc2)c1 (stereo not given) | i
CC[C@H]1CN(C(=O)c2cnc(N3CCN(C)CC3)nc2C)CC[C@@]1(C)O | i
CCc1c(C)nc2ncnn2c1Sc1ccc(NC(=O)Cc2ccc(OC)cc2)cc1 | i
CC(CCn1cccn1)NC(=O)C(C)(C)c1ccccc1 (stereo not given) | i
Cc1cc(Nc2ccc(OC(=O)c3cccs3)cc2)n2nc(-c3cccnc3)nc2n1 | i
Cc1cccc(N2CCN(c3ncc(NS(=O)(=O)c4cc(C)ccc4C)cc3C(=O)O)CC2C)c1 (stereo not given) | i
NC(=O)c1ccnc(N2CCN(Cc3ccc(Cl)c(Cl)c3)CC2)c1 | i
Cc1cnc(NCCNC(=O)c2cccnc2)nc1N(C)C | +
CCn1ccc(-c2n[nH]c(=O)n2CCc2ccccc2F)n1 | i
O=C(NC1CC1)C1CCCN(C2CCN(Cc3nccs3)CC2)C1 (stereo not given) | i
Cc1nc(CCNC(=O)c2cn(-c3ccccc3)nn2)nc2c1CCC2 | i
CN(C)CCNC(=O)c1nc[nH]c1C(=O)NCc1ccccn1 | i
CCc1cc(Sc2ccccc2NC(=O)c2c(F)cccc2F)n2nc(C)nc2n1 | i
CCOc1ccc(C(=O)NCc2nc3cccnc3n2Cc2ccc(C)cc2)cc1 | i
O=C(CN1CCN(Cc2ccccc2Cl)S1(=O)=O)Nc1ccc(Cl)cc1 | i
COc1ccc(CC(=O)NCCn2c(C(F)(F)F)nc3cccnc32)cc1Cl | i
CN(C)c1nc2ncnc(SCC(=O)Nc3ccccc3F)c2s1 | i
COc1cccc(OC(C)c2n[nH]c(Cc3ccccc3)n2)c1 (stereo not given) | i
O=C1N(Cc2cc(F)cc(F)c2)c2ccccc2S(=O)(=O)N1Cc1ccc(F)cc1 | i
Cc1ccc(NS(=O)(=O)c2ccc(N)c(S(N)(=O)=O)c2)c(C)c1 | +
Cc1ccc(-c2nc(C)cc(OCC(=O)Nc3cc(C)ccc3C)n2)cc1 | i
O=C(c1csc(S(=O)(=O)N2CCN(C(c3ccccc3)c3ccccc3)CC2)c1)N1CCCC1 | i
CCc1c(C)nc2ncnn2c1Sc1ccc(NC(=O)NCc2ccc(F)cc2)cc1 | i
Clc1ccccc1CNc1ncnc2oc3c(c12)CCCC3 | +
O=C1CCS(=O)(=O)N1c1ccc(S(=O)(=O)NC2CC2)cc1 | +
CS(=O)(=O)NCc1nc2cccnc2n1C1CC1 | i
CCCNC(=O)c1[nH]cnc1C(=O)NC1CCCCC1 | i
CCOC(=O)CCc1c(C)nc2nc(CNc3ccc(C)c(Cl)c3)[nH]n2c1=O | +
